From PubChem BioAssay (NCI) come the findings set out here.

About 83,000 compounds went through this panel and 20% of them were active in at least one assay; those are over-represented in the sample as a whole.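 Cell lines were cultured in 96-well plates, exposed to a single compound concentration, and assessed for percent growth 48 hours later.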 Unmarked numbers belong to inactive results. The source made the active and inactive calls. How the source made its calls: active means growth percent below 10; inactive means the rest.

This assay concerns HL-60(TB) leukemia. Description: NCI-60 one-dose screen, 48 h (100 = growth as untreated, 0 = no growth, -100 = all killed). Conditions: 10 µM unless noted.

Take `CC1(C)[C@@H](O)CC[C@]2(C)[C@H]3CC[C@@H]4[C@H]5[C@H](C(=O)/C=C\c6ccccn6)CC[C@]5(O)CC[C@@]4(C)[C@]3(C)CC[C@@H]12`: the growth is -24.5% (active). The same measure for `CN1CCN(c2ccc(/C=N/Nc3nc4ccccc4c(=O)n3-c3ccccc3)cc2)CC1`: 113%. In the case of `Cc1ccc(NC(=O)Nc2nc3ccc([N+](=O)[O-])cc3s2)cc1`, the growth is -17.2% (active). The same measure for `N#Cc1cnc2ccc(-c3cnc4[nH]ncc4c3)cc2c1N1CCc2cc(F)c(Cl)cc21`: 1.45% (active); for `CCOC(=O)C1=C(C)NC(C)=C(C(=O)OC(C)C)C1c1cccc(C#N)c1` (stereo not drawn): 93.1%; for `CC(=O)c1cc(C(=O)N2c3ccccc3Sc3ccccc32)n2ccc3ccccc3c12`: 9.89% (active). For `O=S1SC(c2ccccc2)=NN1c1cc(F)cc(F)c1` (stereo not drawn), the growth is 32.2%. Then `O=C(NCCNc1cc(-c2cn(-c3ccccc3)nc2-c2cccc(O)c2)ccn1)Nc1cc(C(F)(F)F)cc(C(F)(F)F)c1`, with 97%; and `Cc1cc(-c2ccc3nc(N)sc3c2)nc2ccc3[nH]ncc3c12`, with 25.8%; and `CC(C)(O)c1cncc(-c2ccc3ncnc(NCc4ccccc4)c3c2)c1`, with 105%. The same measure for `CCCCNNC(=O)c1ccc(-c2cccc(F)c2F)cc1`: 28.4%; for `CNC(=O)c1cc(-c2ccc(NC(=O)Nc3ccc(N4CCN(C)CC4)c(C(F)(F)F)c3)cc2)nc2cccnc12`: -16.4% (active); for `CC(=O)c1sc(Nc2cccc(Nc3nc(C)c(C)s3)c2)nc1C`: 34.2%.
